Sampled rows, rich in hits. Any-hit rate of the full collection: about 6.2%.
RORgamma inh – inhibitors of mouse ROR gamma transcriptional activity; P51450; Drosophila S2 Gal4-RORgamma UAS-luciferase reporter, 20 h; Potency, µM (doses to about 53.6 µM), without a hit: at the top dose activity change, negative = inhibition, hits mostly inhibitors; hit rate 5.4% among 310,000; AID 2551; further: nearly all actives have a fitted effect of over 60% in size
Target sequence (P51450 whole entry, looked up, the tested form may be a part): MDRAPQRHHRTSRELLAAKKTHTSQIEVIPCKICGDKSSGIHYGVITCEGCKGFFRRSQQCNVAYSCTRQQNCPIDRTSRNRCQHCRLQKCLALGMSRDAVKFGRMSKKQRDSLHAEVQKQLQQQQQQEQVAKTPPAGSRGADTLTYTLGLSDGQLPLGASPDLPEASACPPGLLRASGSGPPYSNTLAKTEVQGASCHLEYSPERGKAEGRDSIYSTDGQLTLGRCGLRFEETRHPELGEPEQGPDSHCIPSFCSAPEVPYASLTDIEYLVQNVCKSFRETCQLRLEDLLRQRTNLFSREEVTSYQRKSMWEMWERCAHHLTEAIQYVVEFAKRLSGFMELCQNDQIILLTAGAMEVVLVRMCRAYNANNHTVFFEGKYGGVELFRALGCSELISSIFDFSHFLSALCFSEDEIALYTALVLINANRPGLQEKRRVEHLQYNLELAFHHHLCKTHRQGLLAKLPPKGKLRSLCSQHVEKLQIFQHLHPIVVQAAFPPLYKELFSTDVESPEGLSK
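Luminescence from a UAS-regulated Photinus luciferase reporter in stably transfected Drosophila Schneider cells is measured; decreased signal marks ROR gamma inhibition. Fusion expression is induced by 700 uM copper sulfate for 20 hr.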
VP16 counter – inhibits Gal4-VP16 luciferase reporter, ROR gamma counter-screen; Drosophila S2 Gal4-VP16 UAS-luciferase, luminescence, 20 h; Potency, µM (doses to about 53.6 µM), without a hit: at the top dose activity, negative = inhibition, hits mostly inhibitors; hit rate 3.5% among 310,000;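 further: Gal4-VP16 expression switched on by copper sulfate through the metallothionein promoter; nearly all actives have a fitted effect of over 50% in size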
Luc counter – counter-screen: inhibitors of Kinase-Glo firefly luciferase. Kinase-Glo luciferase, ATP luminescence, 8 min. Potency, µM (titrated, usually from 38.3 µM), without a hit: at the top dose activity change, negative = inhibition, most hits filed as inhibitors. hit rate 0.28% among 200,000. AID 1379; further: nearly all actives have a fitted effect of over 60% in size
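Compound is pinned into ATP-containing buffer (10 uM ATP, imidazole pH 7.2, 7 mM MgCl2). Kinase-Glo luciferase reagent is then added. Light output is recorded following an 8-min room-temperature incubation.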
The depositor's hits bear a star; [ ] = remark or other dose. The call rests on the fitted dose curve; in most records, active means well fitted curve in the direction sought with a large enough effect; inconclusive means small, poorly fitted or top-dose-only effect, or another doubt; inactive means no such curve, though single readings can be large; an effect the other way counts as inactive or inconclusive. On the % scale 0 is the no-effect control and ±100 the full control effect; potency means the concentration at half of the fitted maximal effect.

Cc1nc(NC(=O)c2ccc(Br)o2)sc1C was read as RORgamma inh -34%, VP16 counter -17% and Luc counter inconclusive.
C/C(=N\NC(=O)c1ccc(O)cc1)c1ccc(N2CCOCC2)cc1 was read as RORgamma inh 1.8µM* and VP16 counter inconclusive.
C=C1C(=O)O[C@H]2[C@H]1[C@@H](O)CC(=C)[C@@H]1CC(=O)[C@@H](C)[C@H]21 was read as RORgamma inh 13µM* and VP16 counter inconclusive.
Screening CC1CC(C)(C)NC(=S)N1CCCC(=O)Nc1ccc2c(c1)OCCO2 (stereo unspecified) returned RORgamma inh 28%, VP16 counter -12% and Luc counter -3%.
CCN(Cc1nc(-c2ccc(Cl)cc2)no1)CC1CCCO1 (stereo unspecified) was read as RORgamma inh 20%, VP16 counter 4% and Luc counter 2%.
`Cc1cc([N+](=O)[O-])ccc1NC(=O)CSc1nncn1-c1cccnc1` gave RORgamma inh 0% and VP16 counter -26%.
`COC(=O)c1ccc(C(=O)NC2CCCc3c2cnn3-c2ccccc2F)nc1` (stereo unspecified) gave RORgamma inh 12% and VP16 counter 5%.
For CCOC(=O)/C(C)=C1\NC(C)(C)Cc2ccccc21 the results were RORgamma inh -14%, VP16 counter -5% and Luc counter -8%.
`CNc1nnc(-c2ccc(N(C)C)cc2)s1` gave RORgamma inh inconclusive, VP16 counter 8.9µM* and Luc counter -12%.
O=C(Cc1ccc(F)cc1)Nc1ccc(Cl)cn1 was read as RORgamma inh 24% and VP16 counter 9%.
COc1ccc(C(=O)NC(=S)Nc2cccc(Cl)c2N2CCOCC2)cc1[N+](=O)[O-] was read as RORgamma inh 1.8µM*, VP16 counter 5µM* and Luc counter -4%.
Screening N#C/C(=C(/O)COC(=O)c1ccc(O)cc1)c1nc2ccccc2[nH]1 returned RORgamma inh 12% and VP16 counter 2%.
COC1(c2ccccc2)NC(=S)NN=C1c1ccccc1 (stereo unspecified) was read as RORgamma inh 11µM*, VP16 counter inconclusive and Luc counter -2%.
Cc1c(-c2ccc(Cl)cc2)noc1C1CCN(CCc2ccccc2)CC1 was read as RORgamma inh 20%, VP16 counter -4% and Luc counter 0%.
For COc1ccccc1/C=C1\SC(=S)N(Nc2nc(C)cc(C)n2)C1=O the results were RORgamma inh 11µM*, VP16 counter -15% and Luc counter -1%.
Cc1ccc(-n2cccc2C(=O)NS(=O)(=O)c2ccc(C)cc2)cc1 was read as RORgamma inh 18% and VP16 counter 4%.
Screening CCc1nn2cc(-c3ccccc3)nc2s1 returned RORgamma inh 13%[0.365 µM] and Luc counter 10µM*.
For CNC(=O)NC(=O)CSc1nnc(-c2ccco2)n1-c1ccccc1 the results were RORgamma inh -3% and VP16 counter -1%.
For C(=N\NCc1ccccc1)/c1ccc2ncccc2c1 the results were RORgamma inh 4% and VP16 counter -26%.
`O=C(CCc1ccccc1)Nc1ccc2c(c1)OCCO2` gave RORgamma inh -15%, VP16 counter -23% and Luc counter -1%.
Screening CC[C@@H](c1ccccc1)n1c(=O)n2n(c1=O)[C@H]1[C@H](O)[C@H]3O[C@@H]3/C(=N/OC[C@@H](O)COCc3ccco3)[C@@H]1CC2 returned RORgamma inh -1%[10 µM] and VP16 counter -2%[10 µM].
For CNC(=O)/C(C#N)=C/c1c(N2CCCCCC2)nc2c(C)cccn2c1=O the results were RORgamma inh 6% and VP16 counter -12%.
`COc1ccc(CNC(=O)Cc2c(C(=O)O)[nH]c3ccccc23)cc1` gave RORgamma inh -14%, VP16 counter -9% and Luc counter 0%.
For COc1ccc(N2C(=O)/C(=C/c3cccs3)NC2=S)cc1 the results were RORgamma inh 10µM*, VP16 counter inconclusive and Luc counter 3%.
O=C(NC(=S)Nc1ccc(CN2CCOCC2)cc1)c1ccc(-c2cccc(Cl)c2)o1 was read as RORgamma inh 3.2µM* and VP16 counter 14µM*.
`CC1CCCCC1NC(=O)CCn1ccc2cc(S(=O)(=O)N3CCCC3)ccc21` (stereo unspecified) gave RORgamma inh 24% and VP16 counter 6%.
`CCc1ccc(CNC(=O)c2cc3c(C)nc4ccccc4c3o2)cc1` gave RORgamma inh 27%, VP16 counter 18µM* and Luc counter -2%.
